# Bioassay records deposited in PubChem BioAssay by National Center for Advancing Translational Sciences (NCATS).
# HT1080 IDH1KD tx: kills HT-1080 cells with IDH1 knockdown; HT-1080 IDH1 knockdown viability, ATP luminescence, 48 h; Potency, µM (top dose mostly 46.1 µM), for inactives: at the highest dose activity, negative = toxicity, hits mostly cytotoxic; 360,000 tested, 2% active; AID 686971;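 further: 0% = DMSO wells and -100% = cell-free medium wells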
#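 % activity derives from luminescence (CellTiter-Glo), normalised to DMSO and no-cell wells. HT-1080-IDH1KD cells, 750/well, had 48 h compound exposure at 37 °C.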
# KB-V1 cytotox: KB-V1 MDR subline cytotoxicity. Potency, µM (series often up to 46.1 µM), actives largely listed as cytotoxic. KB-V1 MDR cells viability, CellTiter-Glo, 72 h. 400,000 tested, 3.4% active. AID 1347076; further: nearly all actives have a fitted effect of over 60% in size
#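 Readout: CellTiter-Glo luminescence, 10 min after addition. Cells: KB-V1 MDR subline, 72 h at 37 degrees C with compound. Analysis: corrected, normalized data fitted to concentration-effect curves.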
# TDP1 cell noCPT: qHTS for Inhibitors of human tyrosyl-DNA phosphodiesterase 1 (TDP1): qHTS in cells in absence of CPT | DT40 Tdp1-/- hTDP1 cells, no CPT, ATP luminescence, 48 h | Potency, µM (top dose mostly 46.2 µM), for the others: at the highest dose activity change, negative = growth inhibition, most hits filed as inhibitors | 420,000 tested, 15% active | AID 686978, 2013; further: nearly all actives have a fitted effect of over 55% in size
#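 Stably hTDP1-transfected Tdp1-null chicken DT40 cells were treated with library compounds minus camptothecin and grown for at least 48 hr at 37 °C, after which cellular ATP was quantified by luminescence.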
# DT40 TDP1 CPT: growth inhibition of DT40 Tdp1-/-;hTDP1 cells with camptothecin (screen for TDP1 inhibitors); Potency, µM (highest dose often 46.2 µM), without a hit: at the highest dose activity change, negative = growth inhibition, actives largely listed as inhibitors; chicken DT40 Tdp1-/-;hTDP1 cells + 20 nM CPT, ATP luminescence, 48 h; 420,000 tested, 12% active; further: nearly all actives have a fitted effect of over 55% in size
#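 Cell growth measured by CellTiter-Glo luminescence after a minimum 48 h, 37 C compound exposure with 20 nM CPT in Tdp1-knockout DT40 cells stably expressing hTDP1, seeded 400/well; qHTS titration format.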
# HT1080NT lethal: kills 2HG-producing HT-1080-NT fibrosarcoma cells | HT-1080-NT fibrosarcoma viability, CellTiter-Glo ATP luminescence, 48 h | Potency, µM (series often up to 46.1 µM), for inactives: at the top dose activity, negative = less viability, usual class: cytotoxic | 360,000 tested, 1.6% active;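 further: NT is the 2HG producing partner of a matched IDH1 knockdown line; 0% = DMSO-treated cells and -100% = media-only wells without cells; nearly all actives have a fitted effect of over 55% in size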
#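 Read-out is CellTiter-Glo luminescence after 10 minutes at room temperature, following 48 hours' compound treatment of HT-1080-NT cells (750 cells/well, RPMI, 5% FBS, 37 degrees C).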
# KB-3-1 cytotox: KB-3-1 parental cell cytotoxicity; KB-3-1 viability, CellTiter-Glo ATP luminescence, 72 h; Potency, µM (top dose mostly 46.1 µM), most hits filed as cytotoxic; 400,000 tested, 1.4% active; further: nearly all actives have a fitted effect of over 60% in size
#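 Multi-concentration cytotoxicity screen in KB-3-1 cells grown in DMEM lacking phenol red with 10% FBS. After 72 h at 37 °C with compound, ATP-dependent luminescence was recorded.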
# * = called active by the depositor; i = inactive; ? = inconclusive; . = no result given. Shown are actives, neighbours in structure and some others; about 19% of the full set was active somewhere. The call rests on the fitted dose curve; in most records, active means well fitted curve in the direction sought with a large enough effect; inconclusive means small, poorly fitted or top-dose-only effect, or another doubt; inactive means no such curve, though single readings can be large; an effect the other way counts as inactive or inconclusive. Unless noted, on the % scale 0 is the no-effect control and ±100 the full control effect; potency means the concentration at half of the fitted maximal effect.
SMILES,HT1080 IDH1KD tx,KB-V1 cytotox,TDP1 cell noCPT,DT40 TDP1 CPT,HT1080NT lethal,KB-3-1 cytotox
O=C(Oc1c(CN2CCOCC2)cc(Cl)c2cccnc12)c1ccccc1,10µM*,?,?,?,?,?
CCCSc1ncc(Cl)c(C(=O)Nc2c(C(=O)c3ccc(C)cc3)oc3ccccc23)n1,.,.,0%,-3%,.,.
CCOC(=O)COc1ccccc1/C=C\[N+](=O)[O-],2.9µM*,15µM*,1.6µM*,2.6µM*,8.2µM*,9.2µM*
COc1ccc(C(=O)Oc2cccc(Nc3ncnc4ccccc34)c2)cc1OC,5%,18µM*,18µM*,?,-3%,?
CCOc1ccc(NC2c3ccccc3C(=O)N2Cc2ccc3c(c2)OCO3)cc1 (stereo unspecified),-16%,i,16µM*,?,-1%,?
Cc1ccc(Cn2c(=O)n(CCc3ccccc3)c(=O)c3c(C)c(C)sc32)cc1,.,i,?,-13%,.,i
Cc1ccc(Cn2cc(C(=O)c3ccc(F)cc3)c(=O)c3cc4c(cc32)OCO4)cc1,.,i,?,?,.,i
COCCCn1c(=N)c(C(N)=S)cc2c(=O)n3cccc(C)c3nc21,9%,i,23µM*,18µM*,10%,i
Cc1ccc(NS(=O)(=O)c2cccc(C(=O)Nc3cc(C)on3)c2)cc1,-4%,4.6µM*,?,?,-2%,i
CC1CN(c2nc(-c3ccccc3)nc3ccccc23)CC(C)O1 (stereo unspecified),-3%,i,?,?,3%,i
C=C1c2cc(OC)ccc2NC(=O)N1CC,-2%,7.3µM*,-1%,-4%,0%,i
COc1ccc(NC(=O)CSc2nnc(C3CCCCC3)n2-c2ccccc2)cc1,10%,i,18µM*,15µM*,13%,i
Cc1csc(N/N=C\c2cccnc2)n1,0%,i,5.2µM*,2.9µM*,12%,i
COc1ccc(-c2cnnc(N/N=C/c3ccc(-c4ccc([N+](=O)[O-])cc4)o3)n2)cc1,?,18µM*,1.5µM*,1.2µM*,-27%,4.6µM*
O=C(NCc1ccccc1F)c1ccc(CN2CC(=O)N3CCCCC3C2=O)cc1 (stereo unspecified),.,.,-6%,-7%,.,.
CCOc1ccc(S(=O)(=O)/N=C(/Nc2ccc(C(C)=O)cc2)c2ccccc2)cc1,-18%,i,13µM*,23µM*,?,i
CCOC(=O)NC1(C(F)(F)F)NC(=O)N(c2ccc(C)c(C)c2)C1=O (stereo unspecified),.,i,.,.,.,i
O=C(Cn1cnc2c(NCc3ccccc3)ncnc21)NCc1ccc2[nH]ccc2c1,-14%,i,-4%,2%,0%,i
COC(=O)c1ccc2nc(-c3ccco3)c(Cc3cccc(F)c3)n2c1,?,i,18µM*,16µM*,?,i
Cc1ccc(OCCNC(=O)c2ccccc2O)cc1,-29%,i,?,?,-3%,i
Cc1nc(C(=O)N2CCCC(C(=O)c3cccc(OC(C)C)c3)C2)cs1 (stereo unspecified),0%,?,15µM*,10µM*,-3%,i
C[C@@H]1CN([C@H](C)CO)C(=O)c2c(c3ccccc3n2C)-c2ccccc2CO[C@H]1CN(C)C(=O)CCC(F)(F)F,3%,i,?,?,-2%,i
CCOc1ccc(-c2nnc(SCC(=O)NC3CCCC3)nc2-c2ccc(OCC)c(OC)c2)cc1OC,.,i,?,?,.,i
N#CC(c1ccccc1)c1ccc([N+](=O)[O-])cc1 (stereo unspecified),6%,i,?,?,-1%,21µM*
O=C(O)C1=C[C@H](c2csc3ccccc23)C[C@H](OCc2ccc(CO)cc2)O1,5%,i,12%,-1%,0%,i
SMILES,HT1080 IDH1KD tx,KB-V1 cytotox,TDP1 cell noCPT,DT40 TDP1 CPT,HT1080NT lethal,KB-3-1 cytotox
O=C(O)CNC(=O)/C(=C\c1ccc2c(c1)OCO2)NC(=O)c1ccc(Br)cc1,21%,i,-23%,9%,17%,i
COC1CCN(Cc2cn(Cc3ccccc3)nc2-c2cc3ccccc3o2)CC1,26µM*,?,26µM*,?,?,?
O=c1c2sc(-c3ccccc3)cc2nc2n1CCCCC2,-3%,12µM*,12µM*,-21%,0%,i
CCOC(=O)c1cc(-c2ccccc2)n(CCC(=O)Nc2cc(OCC)ccc2OCC)c1C,.,i,?,16µM*,.,i
N#Cc1nc(-c2ccc(OCc3ccc(Cl)cc3)cc2)oc1N1CCCCC1,.,i,?,-24%,.,i
FC(F)Oc1ccc(-c2csc(Cc3nnc4n3CCCCC4)n2)cc1,1%,i,?,?,2%,?
COc1ccccc1C(=O)Oc1c(Sc2ccccc2)c(C)nn1C(C)(C)C,.,i,15µM*,?,.,i
Cc1ccc2c(c1)nnn2C1CCN(S(=O)(=O)c2ccc(C(=O)NC3CCCC3)cc2)CC1,-7%,?,?,?,-4%,i
